# Data: ChEMBL document CHEMBL3988442, “University of Dundee, Small-Polar-MMV Screening Library” (2021)
# What was measured:
# [1] = target: T1, Aspartate--tRNA(Asp/Asn) ligase (Mycobacterium tuberculosis (strain ATCC 25618 / H37Rv)) (UniProt P9WFW3); experiment: Assay for Asp RNA synthetase-1 from Mycobacterium tuberculosis; format: functional; set-up: scale not given: direction of the effect not stated beside the values; conditions: 30 µM; note: in the data most compounds retested in dose-response had high values
# T1 sequence (whole entry): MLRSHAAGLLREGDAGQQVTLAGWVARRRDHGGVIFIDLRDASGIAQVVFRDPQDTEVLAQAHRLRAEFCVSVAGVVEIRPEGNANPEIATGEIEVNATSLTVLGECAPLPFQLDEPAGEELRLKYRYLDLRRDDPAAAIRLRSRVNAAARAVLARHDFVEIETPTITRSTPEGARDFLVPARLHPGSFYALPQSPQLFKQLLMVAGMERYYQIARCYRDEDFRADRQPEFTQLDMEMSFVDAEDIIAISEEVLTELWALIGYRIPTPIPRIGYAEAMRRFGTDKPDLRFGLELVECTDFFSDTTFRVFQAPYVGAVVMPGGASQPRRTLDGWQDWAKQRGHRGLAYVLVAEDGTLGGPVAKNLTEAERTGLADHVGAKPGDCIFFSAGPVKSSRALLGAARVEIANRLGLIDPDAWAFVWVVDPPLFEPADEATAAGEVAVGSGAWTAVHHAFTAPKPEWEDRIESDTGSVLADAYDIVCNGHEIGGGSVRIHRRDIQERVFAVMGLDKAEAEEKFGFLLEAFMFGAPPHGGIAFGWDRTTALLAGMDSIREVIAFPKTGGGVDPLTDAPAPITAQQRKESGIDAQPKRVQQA
# [2] = target: Shiga toxin 2 (Escherichia coli O157:H7) (UniProt P09385+P09386); experiment: E. coli 0.157:H7 Shiga Toxin SOP - stx2 screening assay; format: functional; set-up: scale not given: direction of the effect not stated beside the values; conditions: 30 µM
Structure (SMILES),Percent Effect [1] [%],Percent Effect [2] [%]
Cc1cnn(CC2CCCN2CC(=O)N(C)Cc2ccc(C)o2)c1 (stereo not given),0.457,-11.2
NC(=O)c1csc(C(=O)N2CCCC(n3ccnc3)C2)c1 (stereo not given),-4.35,0.351
CC(C)(C)CC(=O)N1CC[C@@H]2[C@H](CC1)N(S(C)(=O)=O)CCS2(=O)=O,-2.83,-21.6
CCc1n[nH]c(C2CN(C(=O)c3cnc(C)s3)CCO2)n1 (stereo not given),-6,-8.48
COCC1CCN(C(=O)c2cccc(S(=O)(=O)NCC3(C)COC3)c2)C1 (stereo not given),5.94,10.4
O=C(NC1CCCN(c2ncccn2)C1)c1ccoc1 (stereo not given),-4.64,-14.5
COc1c(CNCc2cnn(C)c2)c(C(C)C)nn1C,-1.63,6.94
CCc1cccc(OCC(=O)N2CCCC(n3cncn3)C2)c1 (stereo not given),-0.88,26
Cc1cc(NCc2cc3n(n2)CCCN(S(C)(=O)=O)C3)ncn1,-7.29,25.2
CN(C)C(=O)c1cnc2n1CCN(Cc1ccccc1)C2,0.632,-28
CCc1ncc2c(n1)CN(CC(=O)NCCOc1ccccc1)CC2,2.89,23.5
CCc1nnc2n1CCN(CCS(=O)(=O)c1ccccc1)C2,-3.04,8.79
Cc1ccc(C)c(OC2CCN(C(=O)c3ccc(C)[nH]c3=O)CC2)c1,-5.01,16
Cc1ccn(-c2ccc(C(=O)N3CCCC(C(N)=O)C3)cc2)n1 (stereo not given),-3.4,8.96
CC(NC(=O)CNCCn1cccn1)c1ccc2c(c1)OCCO2 (stereo not given),-3.06,8.04
CNC(=O)[C@H]1C[C@H]2OCC[C@H]2N(Cc2cccc3ccccc23)C1,0.598,-15.6
Cc1cc(S(=O)(=O)N2CCC(S(C)(=O)=O)CC2)ccc1F,1.15,-4.34
CC(=O)Nc1nc(CN2CCCC2c2cnn(C)c2)cs1 (stereo not given),-1.4,-28.6
Cc1ccc(C(=O)N2CCSCC2)cc1NC(=O)NCCO,0.137,5.64
Cc1cc(C(=O)NCc2ccc(N3CCCC(C(N)=O)C3)cc2)no1 (stereo not given),-6.8,-3.03
CCCc1cc(=O)[nH]c2nnc(SCC(=O)NCc3ccc(C)cc3)n12,-7.99,2.17
OC1CCN(Cc2c(C3CCCNC3)[nH]c3ncccc23)CC1 (stereo not given),7.49,-0.778
O=C1CCCc2nccc(-c3ccccc3)c21,1.6,-14.1
Cn1cc(-c2nnn3c2COC(CNCc2nccs2)C3)cn1 (stereo not given),-4.41,-39.2
Cc1cnc(CN(C)C2CCN(CC(=O)Nc3nncs3)C2)o1 (stereo not given),3.17,-13.8

Structure (SMILES),Percent Effect [1] [%],Percent Effect [2] [%]
Cc1c(C)n(Cc2ccncc2)c2nc3c(c(N)c12)CCCCC3,4.67,-41.4
CN(C)C(=O)Cc1nc(CN2CCCCC2Cn2cccn2)cs1 (stereo not given),2.64,-25.1
Cc1cccc(C)c1OCCNC(=O)NC(C)c1nncn1C (stereo not given),-2.19,-46.4
N#Cc1cccnc1NCCNC(=O)N1CCCSCC1,0.546,12.8
Cn1ccc(C(=O)N2CCC[C@]3(C[C@@H](OCc4ccccn4)CO3)C2)n1,-1.05,-3.97
O=C(Cc1ccc(F)cc1)N1CCCCC1c1ccn2ccnc2n1 (stereo not given),-3.71,6.23
Cc1cc2c(=O)n3c(nc2s1)CCN(Cc1cnn(C)c1C)CC3,-4.72,8.81
CCn1c(CN2CCN(CC(N)=O)CC2)nc2c(F)cccc21,-3.37,6.95
Cc1nc(C)n(CC2CN(CCCOc3ccccc3C)CCO2)n1 (stereo not given),1.31,4.82
Cc1ccccc1C1(C(=O)NCCN2CCCC2)CCOCC1,11.1,12.4
CNS(=O)(=O)Cc1ccc(CNC(=O)Nc2cccnc2)cc1,-0.514,-38.8
CC(=O)N1CCCC1C(=O)NCCOc1cc(C)cc(C)c1 (stereo not given),-2.19,9.04
CCN1CCCC(CNC(=O)C2(c3cccc(Cl)c3)CC2)C1 (stereo not given),4.29,-31.2
CCOc1ccc(NC(=O)c2cnc(N3CCCC3)nc2C)cc1,-4.56,-10.5
Cc1ccc(CN2CCC(c3nnc(CN4CCCCC4)n3C)CC2)o1,-1.53,-7.9
CCCc1cc(C(=O)N(C)Cc2cccc3ncccc23)n(C)n1,-1.28,-12.5
c1cc(-c2cnccn2)cc(-c2ccn(CCN3CCCC3)n2)c1,1.97,-29.3
Fc1ccc(-c2cnc(CN3CCCC3Cn3cccn3)o2)cc1 (stereo not given),-1.83,8.21
CC(C(N)=O)N(C)CCCc1cc(-c2ccccc2)no1 (stereo not given),4.08,15
Cc1nn(C)c2sc(C(=O)N3CCCC(n4ccnc4C)C3)cc12 (stereo not given),-1.41,-28.1
CN(C(=O)c1cccc(C(=O)NCC(F)(F)F)c1)c1ccccc1,-2.65,-62.9
CCn1cnnc1CNC(=O)N1CCN(c2nc(C)c(C)s2)CC1,-5.01,-22.1
CN(CC(=O)N1CCCC1c1cnn(C)c1)c1ccc(Cl)cn1 (stereo not given),-2.16,29.7
CC(C)(C)N1CCCN(C(=O)c2csc(S(N)(=O)=O)c2)CC1,-2.95,-17.3
COCCN1CCN(Cc2ccc(F)c(C)c2)[C@H]2CS(=O)(=O)C[C@H]21,-3.12,-5.44

Structure (SMILES),Percent Effect [1] [%],Percent Effect [2] [%]
CC(C)(CNC(=O)NCCOc1cccc(F)c1)C(N)=O,-1.21,28.8
CC(=O)c1cccc(OCC(=O)NS(=O)(=O)c2ccc(C)s2)c1,-3.8,-7.24
CN(C)CC1CN(CCOc2cccc(C#N)c2)CCO1 (stereo not given),-0.815,15.6
COc1ccccc1CC(=O)N1CCC(NCc2cc[nH]c2)CC1,-2.74,-11.8
COc1ccccc1NC(=O)CSC1CCc2ccccc2NC1=O (stereo not given),-0.871,-1
Cn1cnc2c1C(COCC1CCOCC1)CN(C(=O)c1ccoc1)C2 (stereo not given),2.22,-11.7
O=C(Cc1ccsc1)N1CCCC(c2n[nH]c3nccnc23)C1 (stereo not given),-5.85,6.36
CN(C)CC1CN(c2ccc(C#N)cn2)CCO1 (stereo not given),0.899,22.4
COc1ccc(C(=O)N2CCCCC2Cn2cccn2)c(F)c1 (stereo not given),3.52,-7.04
NC(=O)c1cnn2c1NCC(CNCCc1ccco1)C2 (stereo not given),0.367,26.6
CCCn1nc2c(cc1=O)CN(CC(=O)Nc1nnc(C)s1)CC2,8.7,-2.85
Cc1nc(CN2CCCN(C(=O)C(C)OCC3CC3)CC2)cs1 (stereo not given),-3.97,-12.8
c1ccc(Cn2ccnc2CN2CCCC2c2noc(C3CC3)n2)cc1 (stereo not given),6.6,-32.8
Cc1occc1C(=O)N1CCC2(CC1)C(c1cnn(C)c1)CC(=O)N2C (stereo not given),2.49,-8.78
CC1(C)OCC(CNC(=O)c2cnn(-c3cc(Cl)ccc3Cl)c2N)O1 (stereo not given),-2.66,17.5
CCN(Cc1ccccc1)C(=O)CN1CCCC(Cn2cncn2)C1 (stereo not given),2.11,3.34
CC(C)c1nnc2n1CC(CNCc1ccncc1)CC2 (stereo not given),-2.34,-14.7
O=C(COc1coc(CN2CCCCC2)cc1=O)Nc1ccccc1Cl,0.319,-4.27
CCSc1cc(C(=O)NCc2ccccc2O)ccn1,2.33,11.7
CS(=O)(=O)N1CCN(CC(O)COc2ccc(F)cc2)CC1 (stereo not given),1.99,26.7
O=C(Cn1cc(C(=O)O)ccc1=O)Nc1ccc(F)cc1Cl,-8.57,-28.6
CC(C)c1nc(C2CCCN2CC(=O)Nc2ccc(Cl)cn2)no1 (stereo not given),-6.33,9.53
C[C@@H]1CN(C(=O)NC2CC2)C[C@]12CCN(c1ccsc1)C2=O,2.34,-3.08
CCN1CCC2(CCC(=O)N2Cc2cccc(C)n2)CC1,-3.94,1.16
O=C(CN1CCOC(Cn2cccn2)C1)Nc1nccs1 (stereo not given),-4.87,-17.3

Structure (SMILES),Percent Effect [1] [%],Percent Effect [2] [%]
CCc1nnc2n1CCN(C(=O)c1ccc(C(F)(F)F)nc1C)C2,1.43,-8.18
Cn1nc2c(cc1=O)CN(CCc1nc3ccccc3c(=O)[nH]1)CC2,7.01,2.17
O=C(CCc1nccs1)N1CCN(c2ccccc2F)CC1,-6.57,-11.9
CCc1ccc(CN2CC[C@H]3C[C@H](c4nnc(C)[nH]4)O[C@@H]3C2)o1,0.228,1.93
CN(C)C(=O)[C@@H]1C[C@@H]2CCN(Cc3ccc4c(c3)OCO4)C[C@@H]2O1,-0.869,3.86
Cc1ccccc1-c1cncc(C2CCN(C(C)C)CC2)n1,-1.25,-10.3
CNc1cc(N2CCCC2CNCc2ccccn2)ncn1 (stereo not given),1.56,-35.2
Cc1occc1C(=O)N1CCOCC2(CCN(Cc3nccs3)C2)C1 (stereo not given),-0.802,-26.4
Cc1cc(C[C@@H]2COC[C@H]2NCc2ccc(Br)s2)on1,-1.77,4.69
CCOC(CC)C(=O)NCc1ccnc(Oc2ccc(F)cc2)c1 (stereo not given),0.301,5.28
CN(C)C(=O)N1C[C@@H]2COC[C@]2(CNS(C)(=O)=O)C1,-0.382,-0.0161
Cc1cccc(-n2cc(C(=O)N3CCCC(n4ccnc4)C3)nn2)c1 (stereo not given),1.58,7.71
Cc1noc(C)c1CNCC1CCCN1c1cccnn1 (stereo not given),1.53,5.13
Cc1nc(C)c(C(=O)NCCNC(=O)Cc2cccc(F)c2)s1,4.17,6.14
CCn1cc(CN(C)S(=O)(=O)c2ccc(Cl)cc2)cn1,-1.31,-34
COCC1c2c(cnn2CC2CC2)CCN1Cc1ccc(OC)cc1 (stereo not given),0.786,4.64
COc1cc(CN2CC[C@@]3(CCCO3)[C@@H](O)C2)ccc1F,4.99,3
Cc1ccsc1[C@@H]1CCN(C(=O)c2cc3ccccc3[nH]2)C[C@H]1O,-0.724,-11.7
CCn1cc(N2Cc3nc(N4CCN(C)CC4)ncc3C2=O)cn1,-1.54,-50.9
CC(=O)N1CC(=O)N(c2cnn(C)c2)CC12CCN(CC1CC1)C2 (stereo not given),4.21,-23.2
Cn1cnnc1C1CCCN(C(=O)NCCNc2ccccn2)C1 (stereo not given),-6.46,19
CC(C)(C)c1n[nH]c(C2CN(C(=O)CCc3cscn3)CCO2)n1 (stereo not given),-2.97,7.94
CC(C)c1noc(C(C)N2CCN(Cc3ccccc3C#N)CC2)n1 (stereo not given),-1.01,12.5
CN(C)S(=O)(=O)N1CCC[C@]2(C[C@@H](Oc3ccccn3)CO2)C1,3.16,-10.1
Cc1noc(C)c1CNC(=O)N1CCN(Cc2cscn2)CC1,0.233,1.78
